The OligoGym collection
Also: reference of the scale not given here.

The sequences below were run against ARIH1 (assay: pooled miR-30 sensor sort-seq; sequence = guide strand). Settings: shRNA.
TTAACCACTTACATTTAACAGG was tested, and the sensor-assay potency score (higher = more potent) was -0.703. TACTTTCTGCTTTATATCCTGC showed a sensor-assay potency score (higher = more potent) of 0.014. Work on TTAGGGTAGTTCAAGTAGCAGA yielded a sensor-assay potency score (higher = more potent) of -0.412. TATCCTGCAGAGAATCTTGGGA was tested, and the sensor-assay potency score (higher = more potent) was 0.446. TTGTCTTGTACTTTCTGCTTTA showed a sensor-assay potency score (higher = more potent) of -0.218. For TTACAGTAGAACAGGTACCTCT, the sensor-assay potency score (higher = more potent) was -0.0917. TTTAACAGTCGATTGCACTCTA was tested, and the sensor-assay potency score (higher = more potent) was 0.745. In the case of TTGGACTTTAACAACATGGTGG, the sensor-assay potency score (higher = more potent) is reported as 0.0155.

Each sequence was assayed against ARL3 in the same assay as above. Settings: shRNA.
In the case of TTTGATGTTGAAACCCTGTGTA, the sensor-assay potency score (higher = more potent) is reported as 0.537. In the case of TTGACATTTTTGCAGACCCAGT, the sensor-assay potency score (higher = more potent) is reported as -1.64. TTACATATATAAGAATATCGGT was tested, and the sensor-assay potency score (higher = more potent) was -0.321. Work on TTGATGTTGAAACCCTGTGTAG yielded a sensor-assay potency score (higher = more potent) of -0.924. With TTTTCTGTCTGCACTGTCGATT the sensor-assay potency score (higher = more potent) was -0.243. With TAATTCTTCCAGTATGGTCTGA the sensor-assay potency score (higher = more potent) was 0.485. TTTTCAAAATAATTCTTCCAGT showed a sensor-assay potency score (higher = more potent) of -0.927. ATACATTCAGTTTAAAACCTTG was tested, and the sensor-assay potency score (higher = more potent) was -0.514. TTGTGATTGTACACTTTTGATG showed a sensor-assay potency score (higher = more potent) of -1.36. Sequence TTTTTCTGTCTGCACTGTCGAT has a sensor-assay potency score (higher = more potent) of -0.887. With TCTGGTGCACTTTTCAACTTGC the sensor-assay potency score (higher = more potent) was 0.321. For AACCTTGTGATTGTACACTTTT, the sensor-assay potency score (higher = more potent) was -0.441. TTAGTTTTTCTTCCTCCAGTAA gave a sensor-assay potency score (higher = more potent) of -0.387. AATCTTTTTCTGTCTGCACTGT showed a sensor-assay potency score (higher = more potent) of -0.19. TTGTACACTTTTGATGTTGAAA gave a sensor-assay potency score (higher = more potent) of -1.03. TTCAGTTTAAAACCTTGTGATT gave a sensor-assay potency score (higher = more potent) of -1.5. With TACATATATAAGAATATCGGTA the sensor-assay potency score (higher = more potent) was -0.522. With TTCAGATGCAAGCTGCTTCAGA the sensor-assay potency score (higher = more potent) was -0.224. TTCAGAAGAGTGGTCTTGCCAG was tested, and the sensor-assay potency score (higher = more potent) was -0.492. With TAAGAATATCGGTATTTTCAAA the sensor-assay potency score (higher = more potent) was -1.26. AATTCTTCCAGTATGGTCTGAT showed a sensor-assay potency score (higher = more potent) of 0.17. Work on TGATTGTACACTTTTGATGTTG yielded a sensor-assay potency score (higher = more potent) of -0.736. TTTTGATGTTGAAACCCTGTGT gave a sensor-assay potency score (higher = more potent) of 0.456.

Each sequence was assayed against ARL4D in the same assay as above. Settings: shRNA.
TTGGAAGGTGATGCCACGCGAT was tested, and the sensor-assay potency score (higher = more potent) was -0.67. TGGACAAACTCCTTGAACTTGA was tested, and the sensor-assay potency score (higher = more potent) was -0.891. TAGACCGTCTGTCCGGCGGGTA gave a sensor-assay potency score (higher = more potent) of -1.34. For TTCCTCTTGAGGATCATCTCAT, the sensor-assay potency score (higher = more potent) was 0.0255. For ACAAACACTAGACCGTCTGTCC, the sensor-assay potency score (higher = more potent) was -0.415. Work on TTTGGTGGGGACACTCTGGACA yielded a sensor-assay potency score (higher = more potent) of -0.71. In the case of ATTCGGTGCAACTCCACCTTGG, the sensor-assay potency score (higher = more potent) is reported as -0.512. With TCCACCACAAACACTAGACCGT the sensor-assay potency score (higher = more potent) was -0.55. TGATTCGGTGCAACTCCACCTT gave a sensor-assay potency score (higher = more potent) of 0.0703.
